Compounds without any hit were thinned out: in the full panel of roughly 79,000, 15% have a hit. Rule as the data show it: active = growth inhibition above about 70%; inactive = the rest.
Experiments:
[1] = NCI Yeast Anticancer Drug Screen. Data for the rad50 strain (AID 155);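 also: 0% = growth of vehicle-only cultures of the same strain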; settings: S. cerevisiae rad50 strain growth inhibition; at 50.0 µM; hits give high values
In short: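 Growth of the mutant yeast was measured after compound exposure and referenced to vehicle-treated cultures.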

[2] = NCI Yeast Anticancer Drug Screen. Data for the mec2-1 strain (AID 157); settings: S. cerevisiae mec2-1 strain, at 50.0 µM, hits give high values
In short: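 Mutant yeast (mec2-1) grown with compound; growth inhibition relative to vehicle control reported.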

[3] = NCI Yeast Anticancer Drug Screen. Data for the sgs1 mgt1 strain (AID 161);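 also: 0% = growth of cultures given vehicle only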; settings: S. cerevisiae sgs1 mgt1 strain, at 50.0 µM, hits give high values
In short: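 Yeast cells carrying a defined DNA-repair defect were exposed to test compounds. Growth inhibition was measured relative to vehicle-treated controls.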

[4] = NCI Yeast Anticancer Drug Screen. Data for the cln2 rad14 strain (AID 165);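 also: 0% = growth equal to vehicle treated cultures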; settings: S. cerevisiae cln2 rad14 strain, at 50.0 µM, hits give high values
In short: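 Readout is yeast growth inhibition versus vehicle-treated controls, using a strain with cln2 and rad14 alterations exposed to compound.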

[5] = NCI Yeast Anticancer Drug Screen. Data for the bub3 strain (AID 167); settings: S. cerevisiae bub3 mutant strain, at 50.0 µM, hits give high values
In short: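 Whole-cell yeast assay. The mutant strain was incubated with compounds, and growth inhibition was determined by comparison with vehicle-treated cells.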

[6] = NCI Yeast Anticancer Drug Screen. Data for the mlh1 rad18 strain (AID 175); settings: S. cerevisiae mlh1 rad18 strain growth inhibition; at 50.0 µM; hits give high values
In short: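 Genetically defined yeast (DNA repair-deficient) exposed to compounds; growth inhibition determined relative to vehicle.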

Measured: growth inhibition

C#CCOCn1cc(C)c(=O)[nH]c1=O
inactive: [1] 0.4% | [2] -0.1% | [3] 16.5% | [4] 10.4% | [5] 0.05% | [6] 12.4%

Clc1ccc2nsnc2c1Cl
inactive: [1] -0.1% | [2] -1.25% | [3] -3.75% | [4] -19.4% | [5] 7.8% | [6] 8.1%

CN(CCN(C)C(=O)CCOS(C)(=O)=O)C(=O)CCOS(C)(=O)=O
inactive: [1] -3.95% | [2] -3.05% | [3] -18.4% | [4] 0% | [5] -25.6% | [6] -51.5%

O=C(CC(c1ccccc1)N1CCCCC1)OCC1CCCO1 (stereo not drawn)
inactive: [1] -0.85% | [2] -13.7% | [3] -4.1% | [4] -44.5% | [5] -1.85% | [6] 14.3%

C/C(CCn1[nH]c(=O)ccc1=O)=N\N=C(N)N
inactive: [1] -13.2% | [2] -13.1% | [3] -0.65% | [4] -4.85% | [5] -1.4% | [6] 1.7%

COc1ccc(C(C)=C2C=C(C(C)(C)C)C(=O)C(C(C)(C)C)=C2)cc1
inactive: [1] -26.6% | [2] -16.2% | [3] -17.4% | [4] 34.2% | [5] 1.35% | [6] -17.4%

Cc1ncc(Cl)c2cc3ccccc3cc12
inactive: [1] -2.4% | [2] 2.1% | [3] -0.7% | [4] -24.6% | [5] -3.25% | [6] -7.55%

CCOCCC(O)CC (stereo not drawn)
inactive: [1] 3.3% | [2] -31.2% | [3] -4.9% | [4] 17.7% | [5] 9.8% | [6] 14%

CCc1nc2c(N)ncnc2o1
inactive: [1] -1.45% | [2] -1.5% | [3] -3.3% | [4] -37.3% | [5] -19.8% | [6] 11.4%

CC(=O)C(C)(C)CCC(C)(C)C(C)=O
inactive: [1] 2.95% | [2] -12.6% | [3] -4% | [4] 13.1% | [5] 8.4% | [6] -20.6%

NNC(=Nc1ccccc1)SCc1ccccc1
inactive: [1] 3.05% | [2] 0.5% | [3] 23.4% | [4] 7.75% | [5] 20.2% | [6] -30.9%

c1ccc(N2CCN(C(c3cccs3)N3CCN(c4ccccc4)CC3)CC2)cc1
inactive: [1] 7.35% | [2] 8.9% | [3] 0.8% | [4] -4.15% | [5] -5.5% | [6] 19.1%

O=c1c2cccnc2[nH]c2ccc3[nH]ncc3c12
inactive: [1] -17.2% | [2] -25.9% | [3] -13.4% | [4] 26.4% | [5] -30.9% | [6] 15.6%

CC1OC(OC2C(Oc3cc(O)c4c(=O)cc(-c5ccc(O)cc5)oc4c3)OC(CO)C(O)C2O)C(O)C(O)C1O (stereo not drawn)
inactive: [1] -6.15% | [2] 5.75% | [3] -14.2% | [4] -19.9% | [5] 6.35% | [6] -7.65%

C/C(=N/NC(N)=O)c1ccc([N+](=O)[O-])o1
inactive: [1] 29.9% | [2] 9.9% | [3] 30.8% | [4] 16.1% | [5] 14.9% | [6] 47.2%

Cc1c(Cl)cc(Cl)c(N)c1Cl
inactive: [1] -4.4% | [2] -13.7% | [3] -18% | [4] -5.3% | [5] -16.1% | [6] -15.2%

CC1=C(C(=O)Nc2ccccc2)C(c2ccccc2)C(C(=O)Nc2ccccc2)=C(C)N1
inactive: [1] 4.2% | [2] 2.55% | [3] 14.5% | [4] 18.4% | [5] 0.55% | [6] 22.4%

O=C(NCCc1c[nH]c2ccccc12)C1CCCCC1
inactive: [1] -3.65% | [2] -5.45% | [3] 7.85% | [4] -25.6% | [5] 14.1% | [6] -10.1%

CC(C(/C=N/NC(N)=S)=N/NC(N)=S)N1C(=O)c2ccccc2C1=O (stereo not drawn)
inactive: [1] 3.75% | [2] -11.2% | [3] -16.9% | [4] -5.1% | [5] 2.45% | [6] 23.9%

Cc1cccc(C(C)(O)c2cnc(C)n2Cc2ccccc2)c1 (stereo not drawn)
inactive: [1] 5.1% | [2] 14.2% | [3] 10.8% | [4] 18.8% | [5] 9.35% | [6] 15.2%

CCOc1cc(/C=N/NC(=O)N(c2ccccc2)c2ccccc2)ccc1O
inactive: [1] 4.25% | [2] -8.6% | [3] 25.6% | [4] 12.8% | [5] 24.6% | [6] 7.35%

Cc1ccccc1NC(=O)/C(C#N)=N\Nc1nc[nH]c1C(N)=O
inactive: [1] -33.7% | [2] -22.6% | [3] -11.8% | [4] 6.2% | [5] -45.9% | [6] 13.1%

CC1=C(C(=O)OCCc2ccc([N+](=O)[O-])cc2)C(c2cccc([N+](=O)[O-])c2)C(C(=O)OC(C)C)=C(C)N1 (stereo not drawn)
inactive: [1] 0.15% | [2] -6.95% | [3] 12.8% | [4] 0.45% | [5] 16.1% | [6] -30.9%

CCN(CC)CCC(CCN(CC)CC)(COC(=O)c1ccc([N+](=O)[O-])cc1)c1ccccc1
inactive: [1] 19.7% | [2] 9.1% | [3] 20.1% | [4] -4.15% | [5] -0.55% | [6] 12.6%

CN(C)c1ccc(/C=N/NC(=O)c2ccc(N)cc2)cc1
inactive: [1] 1.35% | [2] 5.15% | [3] -12.7% | [4] -12.4% | [5] -2.4% | [6] 14.3%

CC(=O)[C@H]1C[C@@H](CC(=O)O)C1(C)C
inactive: [1] -0.55% | [2] -11.8% | [3] -10.6% | [4] -6% | [5] -3.25% | [6] -3.15%

CSc1nc2c(nnn2C2OCC(O)C(O)C2O)c(=O)[nH]1 (stereo not drawn)
inactive: [1] -10.7% | [2] -0.5% | [3] -11.9% | [4] -4.3% | [5] -6.1% | [6] 6.4%

CCc1c(C(=O)OC)c(C(=O)OC)c(-c2ccc(C)cc2)n1CCn1c(CC)c(C(=O)OC)c(C(=O)OC)c1-c1ccc(C)cc1
inactive: [1] -0.55% | [2] 0.3% | [3] -26.1% | [4] -0.6% | [5] -3.15% | [6] 17.9%

CC(C#N)c1cn(S(=O)(=O)c2ccccc2)c2ccccc12 (stereo not drawn)
inactive: [1] 30.6% | [2] 3.4% | [3] -5.4% | [4] 9.75% | [5] 52.7% | [6] 37%

COc1cc([C@@H]2c3cc4c(cc3[C@H](OC3OC5COC(C(C)C)OC5C(O)C3O)C3COC(=O)[C@@H]32)OCO4)cc(OC)c1OC (stereo partly drawn)
inactive: [1] 11.6% | [2] 46.7% | [3] 31% | [4] 3.2% | [5] 9.25% | [6] -41.8%

O=C1CC2CCC(C1)S2
inactive: [1] -18.1% | [2] -28.6% | [3] -15.4% | [4] 16.1% | [5] -2.95% | [6] -33%

CC(=O)NC1=NN(C(C)=O)C(C)(c2ccccc2)S1=O (stereo not drawn)
inactive: [1] 9.65% | [2] -1.25% | [3] 3.7% | [4] 10% | [5] -3.95% | [6] 14.7%

CCCC(=O)Oc1ccc(CC)cc1
inactive: [1] 25.5% | [2] 15.4% | [3] 8.75% | [4] -20.4% | [5] 14.5% | [6] 20.9%

O=C(O)c1cc2ccc(Cl)cc2c2cc(C(F)(F)F)ccc12
inactive: [1] 2.25% | [2] 27.8% | [3] 27.2% | [4] 50.9% | [5] 27.2% | [6] 53.7%

Brc1ccc(N=N/C(=N/Nc2ccccc2)c2ccc(/C=N/Nc3ccccc3)cc2)cc1
inactive: [1] 45.8% | [2] 24.4% | [3] 14.6% | [4] 29.2% | [5] 15% | [6] 34.4%

C/C(CC(=O)Nc1ccc(NC(=O)C/C(C)=N\NC(N)=O)cc1)=N/NC(N)=O
inactive: [1] 3.5% | [2] -23.9% | [3] -4.65% | [4] 11.1% | [5] -14.1% | [6] 6.75%

Cc1ccc(Cl)nn1
inactive: [1] 10% | [2] -1.25% | [3] -2.55% | [4] -3.3% | [5] 12.9% | [6] 2.1%

COC(=O)C(Cc1cn(C(C)=O)c2ccccc12)P(=O)(OC)OC (stereo not drawn)
inactive: [1] -13.3% | [2] -40.1% | [3] -5.25% | [4] 13% | [5] 25.4% | [6] -11.8%

Source: PubChem BioAssay (NCI)
